According to the supplement of paper PMC9694430:
Where “and” joins values, the source holds several entries; their conditions need not be identical. Equal values may be shown once. Where a name gives a salt, the structure may show the parent alone.

What was measured:
Assay in all cases: thermal shift delta Tm vs DMSO control; higher = stronger stabilization (binding)
Conditions in all cases: 12.5 µM; protein concentration 2 µM
LOC_OS02G45750-cb003 = tested on: LOC_OS02G45750-cb003
Summary of the method: (§1)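 Purified, E. coli-expressed rice kinase domain constructs were tested by differential scanning fluorimetry in 96-well plates: 19.5 μl of 2 μM kinase in 100 mM potassium phosphate pH 7.5, 150 mM NaCl, 10% glycerol, 5 × SYPRO Orange, plus compound in DMSO. Fluorescence was read from 25°C to 95°C at 0.05°C/s. Melting temperatures came from Boltzmann fits, and the shift is the triplicate mean relative to protein with DMSO alone.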

LOC_OS02G54510-cb004 = tested on: LOC_OS02G54510-cb004
Summary of the method: as §1

LOC_OS03G04050-cb001 = tested on: LOC_OS03G04050-cb001
Summary of the method: as §1

LOC_OS03G12390-cb001 = tested on: LOC_OS03G12390-cb001
Summary of the method: as §1

LOC_OS03G27990-cb004 = tested on: LOC_OS03G27990-cb004
Summary of the method: as §1

LOC_OS03G50450-cb001 = tested on: LOC_OS03G50450-cb001
Summary of the method: as §1

LOC_OS03G50810-cb003 = tested on: LOC_OS03G50810-cb003
Summary of the method: as §1

LOC_OS04G35114-cb001 = tested on: LOC_OS04G35114-cb001
Summary of the method: as §1

LOC_OS04G38480-cb003 = tested on: T1, LOC_OS04G38480-cb003
T1 sequence (whole entry): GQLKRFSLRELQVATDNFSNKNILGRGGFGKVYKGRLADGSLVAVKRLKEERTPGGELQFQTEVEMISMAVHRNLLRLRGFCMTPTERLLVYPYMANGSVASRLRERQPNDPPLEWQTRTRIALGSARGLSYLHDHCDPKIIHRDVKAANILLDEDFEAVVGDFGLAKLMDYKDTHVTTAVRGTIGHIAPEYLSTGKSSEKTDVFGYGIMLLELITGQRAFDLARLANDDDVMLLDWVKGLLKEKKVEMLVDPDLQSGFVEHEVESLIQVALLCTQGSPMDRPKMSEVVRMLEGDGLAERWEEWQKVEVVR
Summary of the method: as §1

LOC_OS04G41100-cb001 = tested on: T2, LOC_OS04G41100-cb001
T2 sequence (whole entry): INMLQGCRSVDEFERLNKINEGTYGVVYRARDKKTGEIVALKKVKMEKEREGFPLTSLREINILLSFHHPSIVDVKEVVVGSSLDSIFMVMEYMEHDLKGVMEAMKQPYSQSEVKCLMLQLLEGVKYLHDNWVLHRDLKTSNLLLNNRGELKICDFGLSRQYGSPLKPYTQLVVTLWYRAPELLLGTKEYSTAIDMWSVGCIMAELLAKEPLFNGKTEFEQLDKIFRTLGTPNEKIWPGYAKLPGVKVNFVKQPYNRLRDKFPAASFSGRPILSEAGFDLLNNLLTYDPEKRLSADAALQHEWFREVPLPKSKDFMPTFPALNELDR
Summary of the method: as §1

Structure (SMILES)	thermal shift delta Tm (LOC_OS02G45750-cb003)	thermal shift delta Tm (LOC_OS02G54510-cb004)	thermal shift delta Tm (LOC_OS03G04050-cb001)	thermal shift delta Tm (LOC_OS03G12390-cb001)	thermal shift delta Tm (LOC_OS03G27990-cb004)	thermal shift delta Tm (LOC_OS03G50450-cb001)	thermal shift delta Tm (LOC_OS03G50810-cb003)	thermal shift delta Tm (LOC_OS04G35114-cb001)	thermal shift delta Tm (LOC_OS04G38480-cb003)	thermal shift delta Tm (LOC_OS04G41100-cb001)
CCOc1cc(C(=O)N2CCC(N3CCN(C)CC3)CC2)ccc1Nc1ncc2c(n1)N(C1CCCC1)c1ccccc1C(=O)N2C	0.51 °C	-0.24 °C	0 °C	-0.16 °C	0.03 °C	0.49 °C	0.18 °C	0.47 °C	1.8 °C	0.13 °C
N#CC1(c2ccc(NC(=O)c3cccnc3NCc3ccncc3)cc2)CCCC1 [Apatinib]	0.45 °C	1.36 °C	0.07 °C	-0.19 °C	0.11 °C	0.69 °C	0.22 °C	0.72 °C	0.83 °C	0.11 °C
CN(c1ncccc1CNc1nc(Nc2ccc3c(c2)CC(=O)N3)ncc1C(F)(F)F)S(C)(=O)=O	6.83 °C and 7.06 °C	1.05 °C and 1.09 °C	0.54 °C and 0.38 °C	3.95 °C and 4.88 °C	2.23 °C and 2.44 °C	2.36 °C and 2.48 °C	3.64 °C and 4.1 °C	4.17 °C and 4.61 °C	1.77 °C and 2.12 °C	1.82 °C and 1.92 °C
CCCCCCCCc1ccc(CCC(N)(CO)CO)cc1 [Fingolimod (FTY720) HCl]	-0.8 °C	-0.96 °C	-0.79 °C	-1.7 °C	-0.42 °C	-0.24 °C	-1.68 °C	-0.12 °C	0.32 °C	0.19 °C
CCN1C(=O)CNc2ncc(-c3ccc(-c4nc[nH]n4)nc3C)nc21	1.71 °C	-0.29 °C	-0.03 °C	-0.17 °C	-0.12 °C	-0.24 °C	-0.05 °C	0.7 °C	0.95 °C	-0.13 °C
Cc1cc2c(F)c(Oc3ncnn4cc(OC[C@@H](C)O)c(C)c34)ccc2[nH]1	1.84 °C	-0.24 °C	0.46 °C	-0.04 °C	1.01 °C	0.21 °C	0.22 °C	5.26 °C	1.05 °C	0.62 °C
Cc1nc2c(-c3cnc(N)nc3)nc(N3CCOCC3)nc2n1C(C)C	0.88 °C	0.46 °C	0.51 °C	0.59 °C	0.15 °C	0.73 °C	0.44 °C	1.59 °C		
COCCOc1cnc2ccn([C@H](C)c3nnc4c(F)cc(-c5cnn(C)c5)cn34)c(=O)c2c1	1.08 °C	-0.12 °C	0.22 °C	-0.12 °C	0.2 °C	0.05 °C	-0.09 °C	0.69 °C	0.41 °C	0.65 °C
COc1ccc2c(c1)[C@]1(C[C@H]1c1ccc3c(/C=C/c4ccc(CN5C[C@@H](C)O[C@@H](C)C5)cc4)n[nH]c3c1)C(=O)N2	9.37 °C	-0.19 °C	0.73 °C	0.7 °C	0.36 °C	0.66 °C	4.68 °C	4.47 °C	4.28 °C	0.19 °C
COCCNCc1ccc(-c2cc3nccc(Oc4ccc(NC(=O)C5(C(=O)Nc6ccc(F)cc6)CC5)cc4F)c3s2)nc1 [Sitravatinib (MGCD516)]	6.42 °C	1.08 °C	0.75 °C	0.75 °C	1.06 °C	0.57 °C	3.13 °C	6.52 °C	3.71 °C	3.13 °C
O=C1Cc2c([nH]c3ccc(Br)cc23)-c2ccccc2N1 [Kenpaullone]	6.87 °C	1.11 °C	0.51 °C	5.47 °C	2.21 °C	0.9 °C	2.26 °C	4.7 °C	2.14 °C	2.07 °C
O=C(c1ccc(Nc2nccc(-c3cc4ccccc4s3)n2)cc1)N1CCC(N2CCCC2)CC1 [IKK-16 (IKK Inhibitor VII)]	6.42 °C	1.74 °C	0.22 °C	2.55 °C	4.05 °C	1.23 °C	5.04 °C	5.32 °C	3.88 °C	4.91 °C
O=c1cc(-c2cccc3c2Sc2ccccc2S3)oc(N2CCOCC2)c1	0.06 °C	-0.02 °C	0.45 °C	0.59 °C	-0.19 °C	-0.07 °C	0.13 °C	-0.05 °C	1.71 °C	0.74 °C
C[C@H]1CNCCCN1S(=O)(=O)c1cccc2cncc(F)c12 [Ripasudil (K-115) hydrochloride dihydrate]	0.9 °C	-0.02 °C	0.39 °C	0.39 °C	0.16 °C	0.22 °C	0.68 °C	0.3 °C	1.26 °C	0.24 °C
O=C1Nc2ccc(CN3C(=O)CSC3=O)cc2/C1=C/c1cc(CN2CCOCC2)c[nH]1	2.91 °C	0.28 °C	0.58 °C	4.37 °C	0.63 °C	0.68 °C	2 °C	3.48 °C	3.05 °C	0.46 °C
CN(C[C@@H]1COCCO1)S(=O)(=O)Nc1ccc2ccc3ncc(-c4cnn(C)c4)cc3c(=O)c2c1	9.61 °C	0.42 °C	0.37 °C	0.09 °C	1.72 °C	0.44 °C	3.78 °C	7.88 °C	2.89 °C	0.3 °C
CC(C)(C)S(=O)(=O)c1ccc2nccc(Nc3n[nH]c4ccc(F)cc34)c2c1	0.81 °C	0.59 °C	0.15 °C	0.75 °C	0.12 °C	-0.21 °C	0.11 °C	3.68 °C	0.32 °C	0.12 °C
CC1(C)OCCn2c1nc1c(N3CCOCC3)nc(-c3cnc(N)nc3)nc12	-0.63 °C	0.42 °C	0.09 °C	-0.14 °C	0.19 °C	0.18 °C	0.33 °C	0.39 °C	0.75 °C	-0.13 °C
CC(C)CCN1c2nc(Nc3cc(F)c(O)c(F)c3)ncc2N(C)C(=O)C1C (stereo not drawn)	3.25 °C	1.91 °C	0.57 °C	7.92 °C	3.82 °C	2.58 °C	3.02 °C	3.84 °C	4.5 °C	1.29 °C
CN1c2ccccc2C(=O)Nc2cnc(Nc3ccc(N4CCC(O)CC4)cc3)nc21	5.71 °C	2.78 °C	0.24 °C	2.56 °C	1.24 °C	-0.12 °C	2.29 °C	3.85 °C	3.65 °C	0.15 °C
